From PubChem BioAssay (NCATS) come the findings set out here.

Values joined by “and” are separate entries in the source; they are usually repeats but may differ in a detail not shown here. Equal values may be shown once. Records with an inconclusive call do not appear. Active and inactive are the calls of the source. Unless noted, calls follow the shape of the dose curve; as a rule, active = well fitted curve in the direction sought with a large enough effect; inconclusive = small, poorly fitted or top-dose-only effect, or another doubt; inactive = no such curve, though single readings can be large; an effect the other way counts as inactive or inconclusive. Peptide text beside a SMILES is read from it.

A short description of test [1]: qHTS of Trypanosoma Brucei Inhibitors: LOPAC Validation (AID 624147). Also: 0% is about no effect. In a few lines:
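T. brucei PYK with substrate was exposed to pin-transferred compounds across a concentration series, then started with 130 uM ADP (final). After 45 min at room temperature, Kinase-Glo Plus luminescence was read, normalized and curve-fitted.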
(In general: qHTS replaces the single test concentration by a dilution series.)

The target of test [2] is Glucagon-like peptide 1 receptor (Homo sapiens) (UniProt P43220). The test is described as follows: qHTS of GLP-1 Receptor Agonists: LOPAC Validation (AID 624148).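 Also: 0% is about no effect; higher luminescence signal means agonism.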 The procedure, abridged:
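HEK293 cells stably co-expressing a cAMP-responsive luciferase reporter and a hypersensitive GLP-1R were plated 12 h at 37 °C and exposed to compounds for 4-6 hr at 37 °C, 5% CO2. Luminescence was read 12 min after adding detection reagent.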

Test [3] is described as follows: qHTS of Nrf2 Activators: LOPAC Validation (AID 624149). Also: 0% is about no effect. The procedure, abridged: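 ARE reporter activation measured in AREc32 firefly luciferase cells after 24 hr compound exposure; Steady-Glo luminescence.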
A short description of test [4]: HTS Assay for Allosteric Antagonists of the Human D2 Dopamine Receptor: Hit Validation in HTRF (AID 624455). Also: % is scaled to controls: 0 for no effect and ±100 for the full control effect. In a few lines: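 Signal from an HTRF read-out in D1-expressing stable cells gave hit activity as inhibition of the D1 response.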
In general terms: TR-FRET usually uses a lanthanide donor and a delayed reading to cut background.

The nature of test [5]: Cytotoxicity counterscreen for NFkB agonists and antagonists (AID 624476).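 Also: cells exposed to compound for 48 hours.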 Also: potency is read from the fitted curve at half-maximal effect.
A short description of test [6]: qHTS Assay for Identification of Small Molecule Agonists for NFkB Signaling Pathway. (AID 624478).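 Also: compounds tested together with TNF alpha at its EC50 of 10 pM; 0% is about no effect.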 In a few lines: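 Cells carrying an NFkB response element-driven beta-lactamase gene are co-treated with compound and 10 pM TNF alpha for 5 h, and reporter activity is then read as 460 and 530 nm fluorescence.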
Test [7] can be described thus: Cell Proliferation Assay against the TMD8 Cell Line (AID 651645).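 Also: cells exposed to compound for 48 h before reading.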 The conditions noted are these: TMD8 DLBCL cell line proliferation/viability; at 46.1 µM (top of the series) unless noted. In a few lines:
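500 TMD8 cells/well, RPMI + Glutamax, no phenol red, 5% FBS; cpd added immediately; 48 h, 37C, 5% CO2; CellTiter-Glo, luminescence. Controls: DMSO = 100%, bortezomib 9.2 uM final = 0%.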

Test [8] can be described thus: Cell Proliferation Assay against the HBL1 Cell Line (AID 651646).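 Also: cells exposed to compound for 48 h before reading.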 The conditions noted are these: HBL1 DLBCL cells; at 46.1 µM (top of the series) unless noted. The procedure, abridged: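 500 log-phase HBL1 cells per well in phenol red-free RPMI with 5% FBS were treated with compounds for 48 h at 37 °C, 5% CO2. Viability was read by CellTiter-Glo luminescence, normalized to DMSO (100%) and 9.2 uM bortezomib final (0%).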

Test [9] is described as follows: qHTS Assay for Identification of Small Molecule Antagonists for NFkB Signaling Pathway. (AID 624479; calls by dose curve;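 also: pathway stimulated with TNF alpha; % is scaled to controls: 0 for no effect and ±100 for the full control effect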).
A short description of test [10]: Cell Proliferation Assay against the TMD8 Cell Line (Caspase readout at 16 hrs) (AID 651712). In a few lines: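 TMD8 cells (500/well) in phenol-red-free RPMI with glutamine, 5% FBS, were exposed to compounds for 16 h at 37 °C. Caspase 3/7 activation was read by Caspase-Glo luminescence; percent activity normalised to DMSO (0%) and 9.2 uM bortezomib final (100%).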

Test [11] in a line: Cell Proliferation Assay against the TMD8 Cell Line (Caspase readout at 8 hrs) (AID 651713). In a few lines: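 Percent activity derived from Caspase-Glo signal, DMSO set to 0% and bortezomib (9.2 uM final) to 100%. TMD8 cells were exposed to compound for 8 h in RPMI with 5% FBS.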
The nature of test [12]: qHTS assay for small molecule agonists of the antioxidant response element (ARE) signaling pathway (AID 651741; active = well fitted activation curve with a large enough effect in the signal ratio; the % refers to the signal ratio; also: % of control where 0% means no effect). The procedure, abridged:
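ARE-bla HepG2 cells (beta-lactamase reporter under ARE control) were plated at 2,000 cells/well, preincubated 5 h at 37 C/5% CO2, then treated with DMSO-dissolved compounds for 16 h at 37 C; LiveBLAzer B/G FRET substrate added, fluorescence read after 2 h at room temperature.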

Test [13] is described as follows: qHTS assay for small molecule activators of the nuclear factor-kappa B (NF-kB) signaling pathway (AID 651749; active = well fitted activation curve with a large enough effect in the signal ratio; the % refers to the signal ratio; also: % of control where 0% means no effect). The following applies: NF-kB-bla ME-180 cells, beta-lactamase FRET ratio, 16 h; stronger effect = higher value. In a few lines:
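ME-180 cells stably carrying a beta-lactamase reporter under an NF-kB response element were exposed to compound or DMSO vehicle for 16 hr at 37C, 5% CO2. Pathway activation was read by FRET, since reporter expression disrupts FRET.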

Test [14] can be described thus: qHTS assay for small molecule disruptors of the mitochondrial membrane potential - 1 hr assay (AID 651754; calls by dose curve; also: nearly all actives have a fitted effect of over 35% in size; also: potency is read from the fitted curve at half-maximal effect). In a few lines:
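Steps: seed HepG2 cells and let attach overnight; pin-transfer compound or vehicle; incubate 1 hr at 37C; add Mito-MPS dye for 30 min; read two-channel fluorescence for monomer and aggregate forms.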

A short description of test [15]: qHTS assay for small molecule disruptors of the mitochondrial membrane potential - 5 hr assay (AID 651755; calls by dose curve; also: nearly all actives have a fitted effect of over 40% in size; also: potency is read from the fitted curve at half-maximal effect). In a few lines: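 HepG2 cells, attached overnight at 37C, were exposed to compound or DMSO for 5 hr at 37C, 5% CO2. Mito-MPS dye was then added for 30 min, and fluorescence read at 490/535 nm (monomers) and 540/590 nm (aggregates).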
In test [16] the target is Tumor necrosis factor (Homo sapiens) (UniProt P01375). Briefly: qHTS assay to identify small molecules that stimulate Tumor Necrosis Factor-alpha (TNF-alpha) secretion (AID 651757; active = well fitted curve in the direction sought with a large enough effect in the signal ratio; the % refers to the signal ratio; also: potency is read from the fitted curve at half-maximal effect). The procedure, abridged: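 Secreted TNF-alpha from compound-treated THP-1 cells (17 hrs, 37 C) was quantified with a homogeneous time-resolved fluorescence antibody assay.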
Test [17] in a line: qHTS assay for environmental chemicals that activate the Aryl hydrocarbon Receptor (AhR) signaling pathway (AID 651777). Also: % of control where 0% means no effect; nearly all actives have a fitted effect of over 15% in size. The following applies: 1A2-DRE human hepatoma cells, luciferase, 24 h; activation: stronger effect = higher value. In a few lines: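 Luminescence (One-Glo, 30 min, room temperature) reports AhR-driven luciferase in stably transfected human hepatoma cells bearing DRE and CYP1A2 promoter. Cells (1,200/well) were treated with compound for 24 hr at 37 C in qHTS format.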

Test [18] in a line: qHTS assay for small molecule activators of the p53 signaling pathway (AID 651743; active = well fitted activation curve with a large enough effect in the signal ratio, not every such curve was filed as active; the % refers to the signal ratio; also: potency is read from the fitted curve at half-maximal effect; as to activation: % of control where 0% means no effect). The conditions noted are these: HCT-116 p53RE-bla, beta-lactamase FRET ratio, 16 h; activation: stronger effect = higher value. In a few lines:
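p53RE-bla HCT-116 cells with a stably integrated beta-lactamase reporter under p53 response elements were plated, rested 5 hours at 37 C/5% CO2, then exposed to compounds in DMSO for 16 hours at 37 C. LiveBLAzer B/G FRET substrate was read after 2 hours at room temperature.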

A short description of test [19]: qHTS assay to identify small molecules that stimulate interleukin-8 (IL-8) secretion (AID 651758; active = well fitted activation curve with a large enough effect in the signal ratio; the % refers to the signal ratio; also: 0% is about no effect). In a few lines: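 THP-1, 2000 cells/well; cpd 16 h, 37 C; add cryptate + XL665 anti-IL-8 Abs; RT 1-3 h; TR-FRET read.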

Sequence of Tumor necrosis factor (Homo sapiens) (P01375 whole entry, looked up): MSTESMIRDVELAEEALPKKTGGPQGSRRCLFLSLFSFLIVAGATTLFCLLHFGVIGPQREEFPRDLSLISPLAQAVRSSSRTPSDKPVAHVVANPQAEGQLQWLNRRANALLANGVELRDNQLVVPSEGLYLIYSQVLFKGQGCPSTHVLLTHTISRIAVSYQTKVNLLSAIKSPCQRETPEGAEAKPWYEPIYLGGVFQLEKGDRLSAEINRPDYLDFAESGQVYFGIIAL
Sequence of Glucagon-like peptide 1 receptor (Homo sapiens) (P43220 whole entry, looked up): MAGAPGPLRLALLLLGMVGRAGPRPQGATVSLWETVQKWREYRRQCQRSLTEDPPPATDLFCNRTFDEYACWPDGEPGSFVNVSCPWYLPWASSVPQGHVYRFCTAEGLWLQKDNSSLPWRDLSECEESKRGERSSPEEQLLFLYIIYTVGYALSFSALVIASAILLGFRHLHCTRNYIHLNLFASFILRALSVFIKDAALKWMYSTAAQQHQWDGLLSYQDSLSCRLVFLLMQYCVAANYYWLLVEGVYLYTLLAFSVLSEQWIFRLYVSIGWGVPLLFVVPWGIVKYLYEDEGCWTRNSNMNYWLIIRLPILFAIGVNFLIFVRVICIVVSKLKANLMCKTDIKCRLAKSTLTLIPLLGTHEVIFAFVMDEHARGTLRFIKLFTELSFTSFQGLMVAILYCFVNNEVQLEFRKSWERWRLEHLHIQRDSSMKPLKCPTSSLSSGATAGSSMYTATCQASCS

On to `CC(C)c1ccc2c(c1)c(SC(C)(C)C)c(CC(C)(C)C(=O)O)n2Cc1ccc(Cl)cc1`, for which the Potency result in test [1] is “inactive”. Moreover, the call in [2], in [3], in [4] and in [6] was inactive. For the same molecule, the Potency in test [5] was 8.33 µM (active). In addition, the viability (% of control) in test [7] was 9.44%. Further, the viability, percent of control in test [8] was 8.87%.

Regarding `CCN(CCO)CCCC(C)Nc1ccnc2cc(Cl)ccc12` (centres undefined), the Potency entry in [5], in test [9], in [10] and in test [11] was “inactive” each time. Also, the outcome in [6] was inactive. For the same molecule, the viability (% of control) in [7] worked out at 114%. Moreover, the viability, percent of control in test [8] turned out to be 121%.

Regarding `Cc1ccc(C)c(OCCCC(C)(C)C(=O)O)c1`, the Potency result in [12], in test [14], in test [15] and in [16] was “inactive” throughout. For the same molecule, the activation was -1.25% (inactive) and -0.0385% (inactive) in test [13]; -0.112% (inactive) and 1.21% (inactive) in test [17].

Regarding `COC(=O)[C@H](Cc1ccccc1)NC(=O)[C@@H](N)CC(=O)O` (H-Asp-Phe-OMe), the Potency result in test [12] and in test [16] was “inactive” in each case. For the same molecule, the activation is 0.335% (inactive) and -1.33% (inactive) in test [18]; -1.39% (inactive) and -0.748% (inactive) in test [13]; -1.45% (inactive) and -0.834% (inactive) in test [17]. Also, in test [19], the outcome was inactive.

In the case of `NS(=O)(=O)c1cc(C(=O)O)c(NCc2ccco2)cc1Cl`, the Potency entry in test [12], in [14], in test [15] and in test [16] was “inactive” throughout. In test [13], the activation is -1.24% (inactive) and -2.58% (inactive).

As for `Nc1cccc2c1CN(C1CCC(=O)NC1=O)C2=O` (centres undefined), the Potency result in [5], in test [9], in test [10] and in test [11] was “inactive” throughout. For the same molecule, the molecule was called inactive in [6]. Besides, the viability (% of control) in test [7] came to 102% [at 92.2 µM]. In addition, in test [8], the viability, percent of control amounted to 121% [at 92.2 µM].

For `Nc1ccc(S(N)(=O)=O)cc1`, the Potency result in [12], in [14], in test [15] and in test [16] was “inactive” in each case. For the same molecule, the activation in [18] was -2.72% (inactive); in test [17], -0.82% (inactive).

As for `CN(C)c1ccc2nc3ccc(=[N+](C)C)cc-3sc2c1`, the Potency is 20 µM (active) in [18], 3.76 µM (active) in [14], 5.31 µM (active) in test [15] and 10.6 µM (active) in test [16]. Moreover, in [17], the activation is -2.65% (inactive).

Take `S=c1nc[nH]c2nc[nH]c12`: the molecule was called inactive in test [6]. The Potency result in test [9], in test [10] and in test [11] was “inactive” each time. Besides, the viability (% of control) in test [7] is 39.5% [at 92.2 µM]. Further, the viability, percent of control in test [8] came out at 54.4% [at 92.2 µM].

Turning to `Cc1cccc(C#Cc2ccccc2)n1`, the Potency entry in test [1], in test [5], in test [9] and in test [10] was “inactive” throughout. Also, the molecule was called inactive in test [2], in test [4] and in test [6]. In addition, the viability (% of control) in test [7] is 116%. Besides, the viability, percent of control in [8] was determined as 102%.

Consider `COc1cc(OC)c(C(=O)CCCN2CCCC2)c(OC)c1`, for which, in test [12], the Potency entry was “inactive”. In addition, the results for the activation in test [18], in test [13] and in test [17] were -0.273% (inactive), -0.152% (inactive) and -1.93% (inactive), respectively.
